# According to PubChem BioAssay (NCATS):
# Results filed as inconclusive are left out. Where a call stands in place of a potency, no number is given. Active and inactive are the calls of the source. Calls follow the shape of the dose curve; as a rule, active = well fitted curve in the direction sought with a large enough effect; inconclusive = small, poorly fitted or top-dose-only effect, or another doubt; inactive = no such curve, though single readings can be large; an effect the other way counts as inactive or inconclusive.
# Experiments:
# [1] = target: Flap endonuclease 1 (Homo sapiens) (UniProt P39748); assay: qHTS Validation Assay for the Inhibitors of Human Flap endonuclease 1 (FEN1) (AID 488816)
# Summary of the method: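 qHTS format: compounds and 10 nM FEN1 incubated 15 min at room temperature before adding 50 nM substrate. Cleavage followed by reads at 0 and 15 min; normalized data fitted to a four-parameter Hill curve.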
# [2] = target: M-phase phosphoprotein 8 (Homo sapiens) (UniProt Q99549); assay: qHTS Validation Assay for Inhibitors for MPP8 Chromodomain Interactions with Methylated Histone Tails (AID 488949);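 also: 50 nM MPP8 with 50 nM peptide preformed then compounds added for 30 min; AlphaScreen signal from MPP8 chromodomain bound to biotinylated H3K9me3 peptide; top concentration of the series differs between compounds; nearly all actives have a fitted effect of over 55% in size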
# Summary of the method: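 50 nM MPP8 + 50 nM b-H3K9me3 peptide, PBS pH 7.4/0.01% Tween-20, 30 min RT; + cpd 30 min RT; + AlphaScreen donor/Ni-chelate acceptor beads 10 ug/mL final, 30 min dark; luminescence read.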
# [3] = target: Chromobox protein homolog 1 (Homo sapiens) (UniProt P83916); assay: qHTS Validation Assay for Inhibitors of HP1-beta Chromodomain Interactions with Methylated Histone Tails (AID 488953);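 also: loss of AlphaScreen luminescence from HP1-beta binding biotinylated H3K9me3 peptide; series mostly up to about 110 µM; nearly all actives have a fitted effect of over 50% in size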
# Summary of the method: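 AlphaScreen proximity signal from streptavidin donor and nickel chelate acceptor beads (final 10 ug/mL) after 30 min dark incubation. Compounds had 30 min at room temperature with preformed complex of 50 nM HP1-beta and 50 nM b-H3(1-18)K9me3 in PBS pH 7.4 with 0.01% Tween-20.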
# [4] = target: Methanococcus maripaludis chaperonin (MmCpn) (UniProt Q6LX38); assay: High-Throughput Screening for Modulators of Cytosolic Chaperonin Activity: MmCpn Primary Screen (AID 488978);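 also: 50 nM MmCpn enzyme hydrolysing 30 µM ATP at 37 °C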
# Summary of the method: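 Steps: chaperonin 50 nM final; add compound, 5 min RT; start with ATP, 30 uM final; hold 10 min at 37C; add ADP Transcreener HTRF reagent, 5 min; read ex 320, em 590 and 665 nm.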
# [5] = target: Transient receptor potential cation channel subfamily V member 1 (Homo sapiens) (UniProt Q8NER1); assay: HTS Assay for Compounds that Act as Enhancers of the Vanilloid Receptor 1 (AID 488979)
# Summary of the method: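 Calcium influx kinetics via Fluo-8 (480/520 nm) in TRPV1-expressing cells, 2000/well cultured overnight at 35.5C. Compound-alone read 3 min (agonist phase), followed by EC20 capsaicin challenge for 2 min (enhancer phase).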
# [6] = target: D(1A) dopamine receptor (Homo sapiens) (UniProt P21728); assay: HTS Assay for Allosteric Agonists of the Human D1 Dopamine Receptor: Primary Screen for Agonists (AID 488981)
# Summary of the method: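 Calcium flux in an inducible, force-coupled HEK293 Trex D1 line (overnight at 30 C): agonist mode is the 180 s kinetic read after compound; potentiator mode is the following 180 s read after dopamine at EC20.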
# [7] = target: D(1A) dopamine receptor (Homo sapiens) (UniProt P21728); assay: HTS Assay for Allosteric Agonists of the Human D1 Dopamine Receptor: Primary Screen for Potentiators (AID 488982)
# From the text: Dopamine receptors (DARs) are involved in the etiology and/or therapy of a number of neuropsychiatric and endocrine disorders. For instance, all receptor-based antiparkinsonian drugs work via stimulating the […] DAR subtype whereas all FDA-approved antipsychotic agents are antagonists of this receptor. […] There are three different types of allosteric modulators that we are seeking, two of which will stimulate or augment receptor signaling, allosteric agonists and potentiators, while the third, allosteric antagonists, will attenuate receptor signaling. The present primary screening assay measures compound agonism by tracking calcium flux in a […], inducible Hek293 Trex D1 cell line.
# Freshly passaged cells are plated in 1536 well black, clear bottom plates at a density of 4000 cells/well in 3 ul of complete media containing 1x tetracycline inducer. After an overnight incubation at 30 C in 5% CO2, cells are loaded with 2 ul of the no wash Calcium Assay Kit (ABD Bioquest) and incubated at room temperature for 30 to 90 minutes. A 10 cycle (1 second/cycle) baseline measurement is taken and then the FDSS online 1536 pintool delivers 23 nl of compound library (as well as dopamine controls) to the plate. The plate is measured for kinetically at 1 cycle/sec for 180 seconds and is considered to be the agonist portion of the assay (eg, compounds which activate a positive calcium response during this portion are flagged as potential agonists). Following the 180 second read, 1 ul of an EC20 of dopamine is delivered by an onboard pipette head. Measurements are taken kinetically for an additional 180 seconds.
# [8] = target: D(1A) dopamine receptor (Homo sapiens) (UniProt P21728); assay: HTS Assay for Allosteric Agonists of the Human D1 Dopamine Receptor: Primary Screen for Antagonists (AID 488983);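 also: calcium flux response to an EC80 dopamine challenge measured with no-wash dye; nearly all actives have a fitted effect of over 65% in size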; also: potency is read from the fitted curve at half-maximal effect
# Summary of the method: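 Calcium-flux read-out in inducible HEK293 T-REx cells expressing D1, dye-loaded 30–90 min at room temperature. Kinetic reads: 180 s after compound (agonist phase), then 180 s after an EC80 dopamine challenge.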
# [9] = target: ATP-dependent 6-phosphofructokinase (Trypanosoma brucei brucei) (UniProt O15648); assay: qHTS Assay to Find Inhibitors of T. brucei phosphofructokinase: hit validation (AID 492961);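 also: luminescence reports ADP formed as PFK phosphorylates fructose-6-phosphate with ATP; series mostly up to about 51 µM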
# Summary of the method: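 ADP-Glo luminescence read-out of ADP formed by 1.25 nM PFK from 0.1 mM ATP and 0.5 mM F6P (TEA pH 8.0, 45 min, RT). Compounds titrated; activity normalized to no-enzyme and full-enzyme controls.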
# [10] = target: Thyrotropin receptor (Homo sapiens) (UniProt P16473); assay: qHTS Assay for Antagonists of the Thyroid Stimulating Hormone Receptor (AID 488980); also: series mostly up to about 58 µM
# Summary of the method: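 Readout is cAMP by HTRF competition between cellular cAMP and cAMP-d2 for a cryptate-labelled antibody. Antagonism was assessed in TSHR-transfected HEK293 cells stimulated with 4 nM TSH (EC80, final) in the presence of RO 20-1724.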
# Chromobox protein homolog 1 (Homo sapiens), sequence (P83916 whole entry, looked up): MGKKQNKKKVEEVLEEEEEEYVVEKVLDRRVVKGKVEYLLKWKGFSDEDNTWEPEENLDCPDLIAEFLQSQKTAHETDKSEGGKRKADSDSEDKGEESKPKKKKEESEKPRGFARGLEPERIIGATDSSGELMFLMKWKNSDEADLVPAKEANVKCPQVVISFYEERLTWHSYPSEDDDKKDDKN
# ATP-dependent 6-phosphofructokinase (Trypanosoma brucei brucei), sequence (O15648 whole entry, looked up): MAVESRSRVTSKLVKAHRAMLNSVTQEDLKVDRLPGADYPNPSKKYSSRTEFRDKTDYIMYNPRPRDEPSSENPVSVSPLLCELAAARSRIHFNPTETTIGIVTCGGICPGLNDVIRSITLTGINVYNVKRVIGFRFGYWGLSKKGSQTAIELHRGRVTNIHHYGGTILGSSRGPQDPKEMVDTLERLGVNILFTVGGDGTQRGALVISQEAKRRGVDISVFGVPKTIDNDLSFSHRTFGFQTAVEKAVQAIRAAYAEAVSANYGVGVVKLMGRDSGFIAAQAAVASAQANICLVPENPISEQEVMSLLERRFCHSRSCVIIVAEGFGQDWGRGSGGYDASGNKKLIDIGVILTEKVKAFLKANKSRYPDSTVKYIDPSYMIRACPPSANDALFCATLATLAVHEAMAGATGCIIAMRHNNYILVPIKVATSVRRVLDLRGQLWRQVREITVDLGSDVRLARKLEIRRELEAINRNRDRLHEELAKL
# M-phase phosphoprotein 8 (Homo sapiens), sequence (Q99549 whole entry, looked up): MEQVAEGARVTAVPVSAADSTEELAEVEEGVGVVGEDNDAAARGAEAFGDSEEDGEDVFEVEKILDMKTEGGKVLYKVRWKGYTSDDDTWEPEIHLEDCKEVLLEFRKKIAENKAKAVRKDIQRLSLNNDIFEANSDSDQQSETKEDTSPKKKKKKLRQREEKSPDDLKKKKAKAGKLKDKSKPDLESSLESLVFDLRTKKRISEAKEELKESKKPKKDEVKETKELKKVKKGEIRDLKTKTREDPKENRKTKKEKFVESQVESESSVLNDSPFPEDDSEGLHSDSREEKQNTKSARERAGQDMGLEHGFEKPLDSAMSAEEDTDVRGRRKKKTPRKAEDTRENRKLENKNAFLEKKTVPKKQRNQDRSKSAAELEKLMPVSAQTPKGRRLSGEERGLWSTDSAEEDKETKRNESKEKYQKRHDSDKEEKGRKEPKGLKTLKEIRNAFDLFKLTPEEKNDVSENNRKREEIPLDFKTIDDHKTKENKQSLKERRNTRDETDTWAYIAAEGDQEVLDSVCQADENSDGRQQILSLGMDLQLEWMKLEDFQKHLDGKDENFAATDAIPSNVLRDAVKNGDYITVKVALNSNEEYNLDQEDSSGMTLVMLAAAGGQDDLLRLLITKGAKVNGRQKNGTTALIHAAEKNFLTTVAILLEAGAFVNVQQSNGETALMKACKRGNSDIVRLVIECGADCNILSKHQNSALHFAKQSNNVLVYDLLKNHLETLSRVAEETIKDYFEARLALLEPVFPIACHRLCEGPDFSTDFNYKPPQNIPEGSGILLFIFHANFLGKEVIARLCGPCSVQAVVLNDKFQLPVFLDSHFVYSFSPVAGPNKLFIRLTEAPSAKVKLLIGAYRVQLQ
# Flap endonuclease 1 (Homo sapiens), sequence (P39748 whole entry, looked up): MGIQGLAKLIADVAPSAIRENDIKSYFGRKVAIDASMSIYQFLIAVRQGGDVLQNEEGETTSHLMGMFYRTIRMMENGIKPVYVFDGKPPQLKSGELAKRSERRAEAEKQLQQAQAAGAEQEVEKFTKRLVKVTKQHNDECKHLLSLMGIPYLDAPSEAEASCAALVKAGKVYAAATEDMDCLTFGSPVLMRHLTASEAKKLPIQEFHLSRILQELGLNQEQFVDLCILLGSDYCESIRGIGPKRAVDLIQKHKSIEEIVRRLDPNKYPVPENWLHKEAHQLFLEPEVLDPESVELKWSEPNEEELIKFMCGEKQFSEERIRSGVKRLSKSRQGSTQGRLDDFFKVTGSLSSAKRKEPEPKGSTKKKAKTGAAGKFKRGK
# Methanococcus maripaludis chaperonin (MmCpn), sequence (Q6LX38 1-543): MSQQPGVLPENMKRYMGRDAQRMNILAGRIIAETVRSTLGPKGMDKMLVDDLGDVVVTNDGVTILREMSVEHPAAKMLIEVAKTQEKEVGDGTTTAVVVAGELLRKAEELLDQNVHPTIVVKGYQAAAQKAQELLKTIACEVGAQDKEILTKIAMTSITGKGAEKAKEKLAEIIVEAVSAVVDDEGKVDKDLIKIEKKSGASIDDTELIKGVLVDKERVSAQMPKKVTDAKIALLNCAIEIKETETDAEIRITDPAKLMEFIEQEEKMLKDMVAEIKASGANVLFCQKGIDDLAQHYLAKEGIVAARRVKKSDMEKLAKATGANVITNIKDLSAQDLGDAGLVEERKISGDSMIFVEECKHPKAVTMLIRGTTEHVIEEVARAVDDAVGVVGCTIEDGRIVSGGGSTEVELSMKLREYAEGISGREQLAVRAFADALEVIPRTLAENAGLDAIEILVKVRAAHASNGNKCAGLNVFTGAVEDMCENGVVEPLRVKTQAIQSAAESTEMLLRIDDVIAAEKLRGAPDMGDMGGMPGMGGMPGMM
# Transient receptor potential cation channel subfamily V member 1 (Homo sapiens), sequence (Q8NER1 whole entry, looked up): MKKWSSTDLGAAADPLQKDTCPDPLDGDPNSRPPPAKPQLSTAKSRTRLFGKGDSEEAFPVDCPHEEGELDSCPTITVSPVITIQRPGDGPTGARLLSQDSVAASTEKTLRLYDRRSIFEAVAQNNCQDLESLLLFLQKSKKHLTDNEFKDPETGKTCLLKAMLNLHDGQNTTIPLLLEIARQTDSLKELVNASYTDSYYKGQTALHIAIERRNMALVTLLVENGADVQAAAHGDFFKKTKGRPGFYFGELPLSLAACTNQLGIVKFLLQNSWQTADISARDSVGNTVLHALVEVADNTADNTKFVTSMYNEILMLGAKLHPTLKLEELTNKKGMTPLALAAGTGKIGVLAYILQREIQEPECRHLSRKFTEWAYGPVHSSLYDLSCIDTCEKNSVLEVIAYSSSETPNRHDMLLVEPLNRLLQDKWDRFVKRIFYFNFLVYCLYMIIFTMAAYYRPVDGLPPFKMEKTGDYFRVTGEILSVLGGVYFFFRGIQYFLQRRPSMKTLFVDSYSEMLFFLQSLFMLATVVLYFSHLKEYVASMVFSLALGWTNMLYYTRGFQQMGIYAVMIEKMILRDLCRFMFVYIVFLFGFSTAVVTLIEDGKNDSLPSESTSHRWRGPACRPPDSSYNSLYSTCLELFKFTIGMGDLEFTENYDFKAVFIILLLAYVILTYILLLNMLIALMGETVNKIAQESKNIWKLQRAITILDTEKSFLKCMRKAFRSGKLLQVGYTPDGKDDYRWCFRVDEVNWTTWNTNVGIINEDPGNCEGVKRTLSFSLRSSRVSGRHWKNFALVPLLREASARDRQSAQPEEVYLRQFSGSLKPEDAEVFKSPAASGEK
# D(1A) dopamine receptor (Homo sapiens), sequence (P21728 whole entry, looked up): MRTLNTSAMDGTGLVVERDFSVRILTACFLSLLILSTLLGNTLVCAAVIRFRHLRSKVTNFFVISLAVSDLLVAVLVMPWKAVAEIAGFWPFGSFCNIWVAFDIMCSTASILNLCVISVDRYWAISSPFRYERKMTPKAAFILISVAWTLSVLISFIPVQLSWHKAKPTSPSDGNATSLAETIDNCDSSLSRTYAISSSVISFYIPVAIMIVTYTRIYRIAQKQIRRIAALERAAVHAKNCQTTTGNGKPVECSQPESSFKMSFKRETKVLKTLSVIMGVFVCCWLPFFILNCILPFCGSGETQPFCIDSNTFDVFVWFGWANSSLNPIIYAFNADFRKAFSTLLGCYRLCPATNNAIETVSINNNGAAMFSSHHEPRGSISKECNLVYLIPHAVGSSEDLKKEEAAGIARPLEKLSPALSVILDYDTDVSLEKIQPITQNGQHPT
# Thyrotropin receptor (Homo sapiens), sequence (P16473 whole entry, looked up): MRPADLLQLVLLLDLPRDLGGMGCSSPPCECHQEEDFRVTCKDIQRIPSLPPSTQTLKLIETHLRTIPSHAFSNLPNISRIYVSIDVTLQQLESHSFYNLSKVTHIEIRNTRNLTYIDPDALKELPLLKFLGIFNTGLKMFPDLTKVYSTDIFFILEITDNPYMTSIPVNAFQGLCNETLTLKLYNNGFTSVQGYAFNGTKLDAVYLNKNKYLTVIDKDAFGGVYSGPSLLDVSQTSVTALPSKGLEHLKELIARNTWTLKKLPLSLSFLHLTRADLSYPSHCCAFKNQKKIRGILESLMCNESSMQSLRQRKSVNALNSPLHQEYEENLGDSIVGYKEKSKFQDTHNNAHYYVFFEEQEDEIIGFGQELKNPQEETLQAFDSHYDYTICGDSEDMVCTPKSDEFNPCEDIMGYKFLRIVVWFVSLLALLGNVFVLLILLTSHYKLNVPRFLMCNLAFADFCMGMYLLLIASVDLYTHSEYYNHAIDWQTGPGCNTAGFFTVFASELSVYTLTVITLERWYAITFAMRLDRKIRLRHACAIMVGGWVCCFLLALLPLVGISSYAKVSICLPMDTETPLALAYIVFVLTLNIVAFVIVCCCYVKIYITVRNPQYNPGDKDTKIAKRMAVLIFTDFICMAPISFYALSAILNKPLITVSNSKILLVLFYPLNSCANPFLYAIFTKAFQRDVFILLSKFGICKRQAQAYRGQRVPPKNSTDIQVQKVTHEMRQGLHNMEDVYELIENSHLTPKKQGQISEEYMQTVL
structure (smiles),measurement,setting,value
COC(=O)C1=CCCN(C)C1,outcome,[1],inactive
same,Potency,[2],inactive
same,Potency,[3],inactive
same,outcome,[4],inactive
same,outcome,[5],inactive
same,outcome,[6],inactive
same,Potency,[7],inactive
same,Potency,[8],inactive
COCC(=O)N(c1c(C)cccc1C)C(C)C(=O)OC (stereo not drawn),Potency,[9],inactive
O=C(CCCN1CCC(n2c(=O)[nH]c3ccccc32)CC1)c1ccc(F)cc1,Potency,[9],inactive
CNC(=O)Oc1cccc2ccccc12,Potency,[9],inactive
Cc1cc(C(C)(C)C)cc(C)c1CC1=NCCN1,Potency,[2],inactive
COP(=S)(OC)Oc1ccc(Sc2ccc(OP(=S)(OC)OC)cc2)cc1,Potency,[9],inactive
O=C(NC(=O)c1c(F)cccc1F)Nc1cc(Cl)c(OC(F)(F)C(F)C(F)(F)F)cc1Cl (stereo not drawn),Potency,[9],inactive
CC[C@H]1CN2CCc3cc(OC)c(OC)cc3[C@@H]2C[C@@H]1C[C@H]1NCCc2cc(OC)c(OC)cc21,outcome,[1],inactive
NC(=O)OCCCc1ccccc1,Potency,[9],inactive
O=C(O)c1nn(Cc2ccc(Cl)cc2Cl)c2ccccc12,outcome,[1],inactive
same,Potency,[2],inactive
same,Potency,[3],inactive
same,outcome,[4],inactive
same,outcome,[5],inactive
same,outcome,[10],inactive
same,outcome,[6],inactive
same,Potency,[7],inactive
same,Potency,[8],inactive
same,Potency,[9],inactive
C[N+](C)(C)CCOC(=O)C(O)(c1ccccc1)c1ccccc1,Potency,[9],inactive
Nc1ccc(N)cc1,Potency,[9],inactive
CCN(Cc1ccc(Cl)nc1)/C(=C/[N+](=O)[O-])NC,Potency,[9],inactive
CN1C[C@H](C(=O)N[C@]2(C)O[C@@]3(O)[C@@H]4CCCN4C(=O)[C@H](Cc4ccccc4)N3C2=O)C[C@@H]2c3cccc4[nH]cc(c34)C[C@H]21,Potency,[2],inactive
same,Potency,[7],inactive
same,Potency,[8],8.91 µM (active)
Oc1ccc2[nH]cc(CCCCN3CC=C(c4ccccc4)CC3)c2c1,Potency,[9],inactive
O=C1NCN(c2ccccc2)C12CCN(CCCOc1ccc(F)cc1)CC2,Potency,[9],inactive
NC(N)=N/N=C/c1c(Cl)cccc1Cl,Potency,[7],inactive
COc1ccc(C(=O)N2CCCC2=O)cc1,Potency,[2],inactive
same,Potency,[3],inactive
same,outcome,[4],inactive
same,outcome,[5],inactive
same,outcome,[10],inactive
same,outcome,[6],inactive
same,Potency,[7],inactive
same,Potency,[8],inactive
